Results as given in PubChem BioAssay AID504834 (National Center for Advancing Translational Sciences (NCATS), 2011).
The whole screen tested about 320,000 compounds, of which about 22,000 (6.9%) were called active. Another 27% or so got no clear call; they are omitted. Calls follow the shape of the dose curve; as a rule, active = well fitted inhibition curve with a large enough effect; inconclusive = small, poorly fitted or top-dose-only effect, or another doubt; inactive = no such curve, though single readings can be large or run the other way. For the sample, actives were picked, then their nearest neighbours and some compounds at random.

Test: Primary qHTS for delayed death inhibitors of the malarial parasite plastid, 96 hour incubation
Conditions: P. falciparum luciferase reporter growth; series mostly up to 28.7 µM; activity change, negative = inhibition: at the top concentration
Outline: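 Two parasite generations (96 h, 37 C, 5% CO2) of compound exposure in infected erythrocytes (0.05% parasitemia, 2% hematocrit). Luciferase-reporter P. falciparum; decreased luminescence indicates inhibited growth, aimed at apicoplast-acting delayed death.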
% is scaled to controls: 0 for no effect and ±100 for the full control effect; potency is read from the fitted curve at half-maximal effect.

Row | Compound | activity change, negative = inhibition | Potency
1 | Cc1nc(-c2ccc(F)cc2)c(CC(=O)N2CCN(S(=O)(=O)c3ccc(F)cc3)CC2)s1 | – | 13.1 µM (active)
2 | CCN(CC)S(=O)(=O)c1cccc(C(=O)Nc2ccccc2)c1 | -28% (inactive) | –
3 | c1ccc(CCNC2CCCCCC2)cc1 | 38.6% (inactive) | –
4 | CCCc1cc(=O)[nH]c2nnc(SCC(=O)Nc3nnc(SCC)s3)n12 | 14.6% (inactive) | –
5 | Cc1ccsc1-c1cc(C(=O)O)c2c(ccc3ccccc32)n1 | 42.5% (inactive) | –
6 | Cc1ccc(CSc2nsc(C)c2C#N)cc1 | 15.2% (inactive) | –
7 | c1ccc(-c2ccc(OCCN3CCOCC3)cc2)cc1 | -12.9% (inactive) | –
8 | CCOC(=O)C1CCCN(C(=O)CN(c2ccc(OC)cc2)S(=O)(=O)c2c(C)noc2C)C1 (stereo not given) | 67.4% (inactive) | –
9 | O=C(Nc1ccnn1C1CCN(Cc2cccc(OCCO)c2)CC1)C1CCCC1 | -2.73% (inactive) | –
10 | O=C(CSc1nc2ccccc2c(=O)n1-c1ccc(F)cc1)NC1CC1 | -26.1% (inactive) | –
11 | CCC(=O)Nc1ccc(C(=O)Nc2cccc(OC)c2)cc1 | 25.3% (inactive) | –
12 | Cc1cccc(-n2cc(CN3CCN(C(=O)c4ncn[nH]4)CC3)c(-c3cccc(F)c3)n2)c1 | 16.2% (inactive) | –
13 | NS(=O)(=O)c1cccc(NC(=O)CSc2nc3ccccc3n2-c2ccccc2)c1 | -21% (inactive) | –
14 | Cc1nn(Cc2ccccc2)c(C)c1C(=O)NCCCN1CCCC1=O | 7.34% (inactive) | –
15 | O=C(c1cnc(Cl)c(Cl)c1)N1CCN(S(=O)(=O)c2ccc(F)cc2)CC1 | 10% (inactive) | –
16 | CCCOC1CCCN(C(=O)c2cc(COc3cncc(Cl)c3)on2)C1 (stereo not given) | 28.7% (inactive) | –
17 | C[n+]1cc(-c2ccccc2)oc1-c1ccccc1 | 65.7% (inactive) | –
18 | Cc1ccc(C(=O)N(CC(=O)NC2CCCC2)c2ccc(F)cc2)s1 | 8.88% (inactive) | –
19 | Cc1nc2cc3c(cc2s1)OCO3 | 36.3% (inactive) | –
20 | NS(=O)(=O)c1cccc(NC(=O)CN2CCCc3ccccc32)c1 | 1.97% (inactive) | –
21 | Cc1ccc(-n2cnc3ncnc(-c4ccccc4)c32)cc1 | 35% (inactive) | –
22 | O=S(=O)(NCCc1ccccc1)c1ccccc1 | 38.7% (inactive) | –
23 | CCOC(=O)C1CCCN(S(=O)(=O)c2ccc3c(c2)C(C)(C)C(=O)N3C)C1 (stereo not given) | 38.7% (inactive) | –
24 | Cc1cc(NC(=O)CSc2nc(=O)cc(N)n2-c2ccc(F)cc2)no1 | -15.9% (inactive) | –

Row | Compound | activity change, negative = inhibition | Potency
25 | COCCN(C(=O)CSCc1ccc(C)cc1)c1c(N)n(CC(C)C)c(=O)[nH]c1=O | -15.3% (inactive) | –
26 | Cc1cccc(OCC(=O)NC(=S)Nc2ccccc2N2CCOCC2)c1 | 19.3% (inactive) | –
27 | CCCn1nnnc1NCc1ccc(OC)cc1 | 21.1% (inactive) | –
28 | O=CN1CCN(C(=O)c2ccc(Br)o2)CC1 | -8.76% (inactive) | –
29 | CC12CCC(C(=O)N(c3cccc(Cl)c3)C1=O)C2(C)C (stereo not given) | 86.3% (inactive) | –
30 | CC(=O)NC(CC(=O)O)c1ccc(F)cc1 (stereo not given) | 137% (inactive) | –
31 | Cc1cc2oc(=O)cc(CN(C)Cc3ccc(OC(F)F)cc3)c2cc1Cl | – | 2.62 µM (active)
32 | CCOc1ccc(N(C)Cc2cc(=O)oc3ccc(OC)cc23)cc1 | -27.9% (inactive) | –
33 | CNCC(O)c1ccc(O)c(O)c1 (stereo not given) | 3% (inactive) | –
34 | COc1ccc2c(c1)C(C)=CC(C)(C)N2C(=O)Nc1ccccc1 | – | 10.4 µM (active)
35 | COc1ccccc1OC(C)C(=O)Nc1ccc(S(=O)(=O)Nc2nccs2)cc1 (stereo not given) | 50.1% (inactive) | –
36 | O=C(CN1CCC(NC(=O)Nc2ccccc2)CC1)Nc1cccc([N+](=O)[O-])c1 | -7.75% (inactive) | –
37 | O=C(Nc1cccc(NC(=O)c2ccccc2[N+](=O)[O-])c1)c1ccccc1Cl | 7.49% (inactive) | –
38 | CN(CC#CCC(c1ccccc1)c1ccccc1)C(C)(C)C | – | 4.65 µM (active)
39 | O=C1CN(C(=O)c2cc(F)cc(F)c2)c2ccccc2N1 | 21.9% (inactive) | –
40 | CC(Cc1ccccc1)NCCC(c1ccccc1)c1ccccc1 (stereo not given) | – | 14.7 µM (active)
41 | CCN(CC)S(=O)(=O)c1ccc(N2CCOCC2)c(NC(=O)C(C)Oc2ccc(F)cc2)c1 (stereo not given) | – | 14.7 µM (active)
42 | COP(=O)(NS(=O)(=O)c1ccccc1)OC | – | 5.22 µM (active)
43 | COc1cc(OC)c(NS(=O)(=O)c2cn(C)cn2)cc1Cl | -11.6% (inactive) | –
44 | Cc1onc(-c2c(F)cccc2Cl)c1C(=O)N(C)CC(=O)Nc1cccc(F)c1 | -17.1% (inactive) | –
45 | Cc1ccccc1Nc1c([N+](=O)[O-])ccc2nonc12 | 37.9% (inactive) | –
46 | CCOC(=O)c1c(C)[nH]c(C)c1S(=O)(=O)NCCCc1ccco1 | -4.17% (inactive) | –
47 | Cc1ccc(NC(=O)Nc2ccccc2)c(Br)c1 | – | 7.38 µM (active)
48 | Cc1ccc(NC(=O)Nc2nnc(-c3ccncc3)s2)cc1 | – | 9.28 µM (active)

Row | Compound | activity change, negative = inhibition | Potency
49 | COc1ccccc1-n1ccnc(SCC(=O)NC2CCCCC2)c1=O | -12.4% (inactive) | –
50 | O=C(CSc1nnc2n1CCCN2)c1ccccc1 | 78.5% (inactive) | –
51 | CCC(C(=O)NCc1cccnc1)n1nc(C)c2sc3ccccc3c2c1=O (stereo not given) | 54.4% (inactive) | –
52 | Cc1c(Cl)cccc1NC(=O)[C@@]1(CC(=O)O)CC(/C=C/c2ccccc2)=NO1 | 12.7% (inactive) | –
53 | Cc1ccc(S(=O)(=O)c2nc(-c3cccs3)oc2NCc2cccnc2)cc1 | – | 11.7 µM (active)
54 | O=C(Nc1ccccc1C(=O)N1CCCCC1)c1ccco1 | 32.1% (inactive) | –
55 | Cc1ccc(-c2ncc(Cl)cc2-c2ccc(S(C)(=O)=O)cc2)cn1 | – | 13.5 µM (active)
56 | Clc1ccc(-c2csc(-c3ccncc3)n2)cc1 | – | 0.185 µM (active)
57 | Cn1cnnc1Sc1ccc(CN2CCN(C3CCCC3)C(CCO)C2)o1 (stereo not given) | 1.4% (inactive) | –
58 | Cc1cccc(NC(=O)CSc2nnc(CCNC(=O)OC(C)(C)C)o2)c1C | 0.64% (inactive) | –
59 | COCCNC(=S)N(Cc1cccnc1)Cc1ccc(OC)c(OC)c1 | -15.1% (inactive) | –
60 | CCO[C@H]1OC(C(=O)N2CCN(Cc3ccccc3)CC2)=C[C@@H](c2cn(C(C)=O)c3ccccc23)[C@@H]1CCCO | – | 9.28 µM (active)
61 | Cc1cc(C)cc(NC(=O)CCN2C(=O)c3ccccc3C2=O)c1 | 8.26% (inactive) | –
62 | CCOC(=O)c1[nH]c2ccc(OC)cc2c1NC(=O)N1CCOCC1 | – | 14.7 µM (active)
63 | COc1cc(N=Cc2c(O)c3ccccc3oc2=O)c(OC)cc1Cl | 2.3% (inactive) | –
64 | CCOC(=O)C(C)n1cnc2c(nnn2-c2cccc(OC)c2)c1=O (stereo not given) | -28.3% (inactive) | –
65 | O=C(O)c1ccccc1C(=O)Nc1ccccc1[N+](=O)[O-] | 56.4% (inactive) | –
66 | CCN(C(=O)CN1C(=O)/C(=C/c2ccc(F)cc2)SC1=S)C1CCS(=O)(=O)C1 (stereo not given) | – | 11.7 µM (active)
67 | CCN(CC(=O)NCc1ccc(Cl)cc1)C(=O)c1c(C)noc1C | -14.3% (inactive) | –
68 | COc1ccc(CCNC(=O)CSc2nc(C)nc3c2oc2ccccc23)cc1OC | – | 5.86 µM (active)
69 | CCC(C)(C)NC(=O)C(c1cccn1C)N(Cc1ccc(C)cc1)C(=O)Cn1nnc2ccccc21 (stereo not given) | -27.8% (inactive) | –
70 | COc1ccc(C(=O)CN2C(=O)NC3(CCc4ccccc43)C2=O)c(OC)c1 (stereo not given) | -18.2% (inactive) | –
